The record followed here is PubChem BioAssay AID540299 (ICCB-Longwood Screening Facility, Harvard Medical School, 2011).

Several values for one entry are separate records, joined by “and”; a condition that tells them apart may be missing. Equal values may be shown once. In all, about 100,000 compounds went through this assay and about 440 (0.44%) were called active. No stated cut-off is given here; in the data, active means inhibition above about 21% (passing the limit was not always enough); inactive means the rest. This excerpt belongs to a sample that is enriched for actives. Some structures have more than one record in an assay (separate samples or runs), and their calls can disagree.

In the test the target is 1,4-dihydroxy-2-naphthoyl-CoA synthase (Mycobacterium tuberculosis (strain ATCC 25618 / H37Rv)) (UniProt P9WNP5). Description: M. tuberculosis MenB inhibitors, primary screen, biochemical, absorbance (AID 540299). Conditions: MenB enzyme assay, absorbance read-out; stronger effect = higher value; concentration not given here.
Chain of 1,4-dihydroxy-2-naphthoyl-CoA synthase (Mycobacterium tuberculosis (strain ATCC 25618 / H37Rv)) (P9WNP5 whole entry, looked up): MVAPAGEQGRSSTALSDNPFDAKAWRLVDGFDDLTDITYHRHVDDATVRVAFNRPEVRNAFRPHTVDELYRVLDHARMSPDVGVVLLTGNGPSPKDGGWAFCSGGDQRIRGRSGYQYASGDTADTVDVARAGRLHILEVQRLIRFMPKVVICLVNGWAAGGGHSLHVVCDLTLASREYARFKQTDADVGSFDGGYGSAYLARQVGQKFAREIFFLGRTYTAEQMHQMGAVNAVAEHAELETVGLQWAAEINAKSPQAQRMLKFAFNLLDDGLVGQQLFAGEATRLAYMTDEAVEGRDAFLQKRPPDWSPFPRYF
Broadly, the inhibition is the drop in the measured response relative to a control, in per cent. Regarding `CC(C)(C)c1ccc(OCc2nnc(SCC(N)=O)n2-c2ccccc2)cc1`, the inhibition was -20.4% (inactive).

As for `Cc1ccc(NC(=O)c2nc[nH]c2C(=O)N2CCCCC2)c(C(=O)c2ccccc2)c1`, the inhibition is 39.3% (active) and -17.8% (inactive).

On to `CCCN(CCC)C(=O)c1cc(-c2ccccc2)n[nH]1`, for which the inhibition is 2.47% (inactive).

Consider `O=C(NCCc1ccccc1)Nc1ccccc1`, for which the inhibition was 8.56% (inactive).

`COc1ccc(N(CCC#N)S(=O)(=O)c2ccc(Cl)cc2)cc1`: the inhibition was 34.8% (active).

Take `Cc1ccc2c(c1)cc(CN(Cc1ccco1)C(=O)c1ccccc1)c1nnnn12`: the inhibition is 32.8% (active).

Consider `CC1Sc2nnc(-c3ccc(OC(F)F)cc3)n2N=C1c1ccc(NS(C)(=O)=O)cc1` (stereo not given), for which the inhibition was -9.43% (inactive).

For `Cc1ccc(NC(=O)CC(C)S(=O)(=O)c2ccc3c(c2)SCC(=O)N3)cc1` (stereo not given), the inhibition was -27.7% (inactive).

Turning to `CC(=O)n1c2ccccc2c2nc(C)sc21`, the inhibition was -21.4% (inactive).

With `CCO/C(C)=N\Oc1nc2nonc2nc1O/N=C(/C)OCC`, the inhibition is 28.8% (active).

Take `O=S(=O)(/C=C/c1ccccc1)N1CCN(CCc2ccncc2)CC1`: the inhibition is -2.97% (inactive).

Regarding `Cc1cc(N2CCN(C3CCCCC3)CC2)c2nncn2n1`, the inhibition is 0.645% (inactive).

Take `O=S1(=O)CCC(S(=O)(=O)NC2CCCC2)C1` (stereo not given): the inhibition is -11% (inactive).

Take `N#CSc1ccc(N)c(Br)c1`: the inhibition was 24.6% (active).

For the compound `Cc1cccc(-n2nnnc2SCC(=O)c2c[nH]c3ccccc23)c1`, the inhibition was -3.22% (inactive).

Regarding `CCc1ccc(-c2nnn(Cc3nn[nH]n3)n2)cc1`, the inhibition was 42.6% (active).

Regarding `COCC(=O)N(CCc1ccccc1)Cc1cc2cccc(C)c2n2nnnc12`, the inhibition was 5.43% (inactive).

With `COc1cc(OC)c(NC(=O)C2CCCN(S(=O)(=O)c3ccc4c(c3)oc(=O)n4C)C2)cc1Cl` (stereo not given), the inhibition is -18.8% (inactive).

For `COc1cc(S(=O)(=O)N2CCCCC2)ccc1N=Cc1c(C)[nH]n(-c2ccccc2)c1=O`, the inhibition is -6.35% (inactive).

For `COc1cccc(-c2noc(NCCN3CCOCC3)n2)c1`, the inhibition is -12.4% (inactive).

In the case of `COc1nc2nonc2nc1OC`, the inhibition is 26.7% (inactive).

Consider `CCN1C(=O)C(C(=O)NC(C)c2ccccc2)C2CC1(C)Oc1ccccc12` (stereo not given), for which the inhibition was 25.7% (inactive).

In the case of `CCO/C=N/c1c(C(=O)OCC)c2nc3ccccc3nc2n1Cc1ccccc1`, the inhibition was -29.7% (inactive).

In the case of `CCN1C(=O)C2(Sc3ccccc3C2=O)C(=O)N(CC)C1=S`, the inhibition was -6.71% (inactive).

Consider `C=CCn1c(=NC(C)=O)sc2cc(F)ccc21`, for which the inhibition is -10.2% (inactive).

On to `Cc1nc2ccc(NC(=O)CC(C)(C)C)cc2s1`, for which the inhibition is -7.18% (inactive).

Turning to `CCOC(=O)C1(Cc2ccc(O)cc2)NC(c2ccccc2F)C2C(=O)N(C)C(=O)C21` (stereo not given), the inhibition is -10.9% (inactive).

Turning to `N#CC1=C(N)/C(=C\c2ccc(Cl)c(Cl)c2)SC1=N`, the inhibition is -31% (inactive).

On to `O=S1(=O)CCC(NC2CCCCC2)C1` (stereo not given), for which the inhibition is 49.9% (active).

With `CCN(CC)Cc1cc(C(=O)O)co1`, the inhibition was 31.6% (active).

`COc1ccc(-c2nn(C)c3ccccc23)cc1`: the inhibition is 4.51% (inactive).

As to `Cn1c(=N)n(CC(=O)C23CC4CC(CC(C4)C2)C3)c2ccccc21`, the inhibition was -12% (inactive).

Take `O=C(O)C1C2C=CC(O2)C1C(=O)NCCc1cccc(Cl)c1` (stereo not given): the inhibition was -14.4% (inactive).

For the compound `O=C(c1ccccc1)N1CCN(c2cccc(Cl)c2)CC1`, the inhibition was -21% (inactive).

Regarding `COc1cc(C)cc(CN2CCN(S(=O)(=O)c3ccccc3C#N)CC2)c1O`, the inhibition was -41.6% (inactive).

Consider `COc1ccc2nc(SC)[nH]c2c1`, for which the inhibition was 0.13% (inactive).

Consider `C=CCN(CC=C)C(=O)CSc1nnnn1-c1ccc(C)cc1C`, for which the inhibition is -1.92% (inactive).

Turning to `CC(c1ccccc1)n1cnc2c(oc3ccccc32)c1=O` (stereo not given), the inhibition is 7.36% (inactive).

With `COc1ccc(-c2nc3sc(-c4ccc(OC)cc4)nc3s2)cc1`, the inhibition is 26.2% (active).

On to `NS(=O)(=O)c1ccc(NC(=O)Cc2ccccc2F)cc1`, for which the inhibition was -21.5% (inactive).

In the case of `COc1cc(C(=O)Nc2ccc3nc(N4CCN(c5ncccn5)CC4)cc(C)c3c2)cc(OC)c1OC`, the inhibition is 2.12% (inactive).

With `Cc1cc(C)nc(SCC(=O)N2CCCC2c2cccs2)n1` (stereo not given), the inhibition is -1.45% (inactive).

Regarding `CCOc1ccc(CN(C)C(C)c2nnc(-c3ccc(C)cc3)o2)cc1` (stereo not given), the inhibition was -8.7% (inactive).

For the compound `O=C1CC2NCCc3cccc1c32` (stereo not given), the inhibition was -9.34% (inactive).

`COc1ccc(C(=O)NNc2nnc(C(C)(C)C)c(=O)n2N)cc1`: the inhibition is 1.4% (inactive).

In the case of `Clc1cccc(Nc2nnc(-c3ccc(Br)cc3)o2)c1`, the inhibition was 1.27% (inactive).

Consider `CCC(=O)c1c(O)ccc2c(C)cc(=O)oc12`, for which the inhibition is 2.91% (inactive).

`O=C(OCc1ccc(-c2cc(C(F)(F)F)cc(C(F)(F)F)c2)o1)c1ccc2c(c1)CCO2`: the inhibition is -6.53% (inactive).

Take `CC(C)c1ccc(S(=O)(=O)N2CCN(S(=O)(=O)c3ccc(C(C)C)cc3)C(C)C2)cc1` (stereo not given): the inhibition was -17.6% (inactive).

Take `CCN(c1ccccc1)S(=O)(=O)c1ccc(Sc2nnc(-c3cccs3)n2CC2CCCO2)nc1` (stereo not given): the inhibition is -29.5% (inactive).

Consider `COC(=O)c1ccc(NC(=O)C(C(C)C)N2C(=O)c3ccccc3C2=O)cc1` (stereo not given), for which the inhibition was 0.235% (inactive).

Regarding `COc1ccccc1OCC(O)CN1CCOCC1` (stereo not given), the inhibition is 34.9% (active).

Regarding `CN1C(=O)C(S(=O)(=O)c2ccccc2)C2CC1(C)Oc1ccccc12` (stereo not given), the inhibition was 11.3% (inactive).

As to `CC(Sc1nnc(COc2ccccc2)n1-c1ccccc1)C(=O)O` (stereo not given), the inhibition is 44.3% (active).

`CCOC(=O)c1ccc(NC(=O)C(CC)Sc2nnc(C)n3c2cc2occc23)cc1` (stereo not given): the inhibition was -38.3% (inactive).

For `CCc1ccc2[nH]c(=O)c(CN(Cc3ccco3)C(=O)c3ccccc3)cc2c1`, the inhibition is -39% (inactive).

For `CN1C(=O)C(C(=O)O)C2CC1Oc1ccccc12` (stereo not given), the inhibition was 34.4% (active).

Regarding `CCNc1nnc(-c2ccc(C)cc2)s1`, the inhibition is -8.94% (inactive).

Take `CCNS(=O)(=O)c1ccc(-c2cc(C)no2)s1`: the inhibition was -3.52% (inactive).

As to `O=C(O)C1CC=CCC1C(=O)NCCc1ccccc1` (stereo not given), the inhibition is 36% (active).

As to `N#CSc1ccc(N2CCCCC2)cc1`, the inhibition was -10.6% (inactive).

Take `O=S(=O)(NCCc1ccccc1)c1ccccc1`: the inhibition is 10.7% (inactive).

For `O=C(c1ccco1)N1CCCCCCC1`, the inhibition is 1.17% (inactive).

On to `COC(=O)Cc1cnc(NC(=O)CSc2nc(C(C)C)cc(=O)[nH]2)s1`, for which the inhibition is -54% (inactive).

As for `O=c1c(O)coc(CO)c1C(Nc1ccccn1)c1ccccc1O` (stereo not given), the inhibition is -8.94% (inactive).

In the case of `CCCNC(=O)c1cc(C(C)C)on1`, the inhibition is -9.37% (inactive).

In the case of `CCC(=O)Nc1cc(NC(=O)c2ccco2)ccc1C`, the inhibition is 3.59% (inactive).

Take `CC(NCCN1CCOCC1)C(=O)NC1CCCCC1` (stereo not given): the inhibition is 35.5% (active).

For `O=C(O)CSc1ccc2nnc(-c3ccc(F)cc3)n2n1`, the inhibition is -23.7% (inactive).

For the compound `CCOC(=O)CN1CCC(n2nnc3cc(C(F)(F)F)ccc32)CC1`, the inhibition is 40.1% (active).

`CN(C)c1ccc(C=Nc2cc(Br)c3c(c2)OCCO3)cc1`: the inhibition was 7.11% (inactive).

On to `O=C(COc1ncnc2c1cnn2-c1ccccc1)N1CCc2ccccc21`, for which the inhibition was -28.4% (inactive).

For the compound `CCN(CC)C(=O)COc1ccc(/C(C)=N/NC(=O)Cc2ccccc2)cc1`, the inhibition is -14.7% (inactive).

As to `COc1ccc(OCC(=O)N2CCC(C(N)=O)CC2)cc1`, the inhibition was -7.08% (inactive).

Turning to `Cc1nnc(NC(=O)CSc2nnc(CNC(=O)c3ccccc3F)n2C)s1`, the inhibition was 27.8% (inactive).

With `CCOC(=O)CCSc1ccccn1`, the inhibition is -3.2% (inactive).

Regarding `COC(=O)c1c(NC(=O)CCN2CCOCC2)sc2c1CCCC2`, the inhibition was -12.6% (inactive).

Turning to `CCc1cc(CC)c(CO)c(CC)c1/C=N/O`, the inhibition is -27% (inactive).

For `CCN(CC)c1ccc2cc(C(N)=O)/c(=N\NC(=O)c3ccccc3)oc2c1`, the inhibition was -13.9% (inactive).

Consider `O=C1C=C/C(=N\OC(=O)c2ccccc2)C2=C1C1C=CC2C1` (stereo not given), for which the inhibition was -24.3% (inactive).

In the case of `Cc1ccccc1NC(=O)COC(=O)c1ccccc1`, the inhibition is 4.34% (inactive).

On to `O=C(On1c(-c2ccccc2)nc2ccccc2c1=O)c1cccc(C(F)(F)F)c1`, for which the inhibition is 11.4% (inactive).

Consider `Cc1ccc2oc(=O)c3cnn(CC(=O)n4c(C)cc5ccccc54)c3c2c1`, for which the inhibition was -3.43% (inactive).

As for `CCN(CC)C(=O)N1CCc2cc(OC)c(OC)cc2C1c1cc2cc(C)ccc2n(C(=O)N(CC)CC)c1=O` (stereo not given), the inhibition is 4.68% (inactive).

For `COc1ccc(C(=O)OCc2ccccn2)cc1`, the inhibition was -2.18% (inactive).

With `C(=C\c1ccccc1)/CNCCCN1CCOCC1`, the inhibition was -52.5% (inactive).

For `Oc1ccc(-c2cccc(-c3ccc(O)cc3)c2)cc1`, the inhibition was -21.5% (inactive).

With `O=C(c1cccs1)N1CCCn2c(SCc3ccccc3Cl)nnc21`, the inhibition was -21.4% (inactive).

Consider `COc1cccc(NC(=O)CC2CCCCC2)c1`, for which the inhibition was -13.2% (inactive).

For `O=C(Cn1cc(C(F)(F)F)ccc1=O)Nc1ccc(S(=O)(=O)N2CCCC2)cc1`, the inhibition was 17% (inactive).

Regarding `Oc1ccc(-n2cccc2)cc1`, the inhibition is -10.9% (inactive).

Take `O=C(CC(NCCc1ccc(Cl)cc1)C(=O)O)c1ccc(Br)cc1` (stereo not given): the inhibition was -5.44% (inactive).

Consider `CC1CN(C(=O)COC(=O)c2c(F)cccc2F)CC(C)O1` (stereo not given), for which the inhibition was -14.9% (inactive).

Regarding `COc1ccc(-c2noc(N3CCN(c4ccc(OC)cc4)CC3)n2)cc1`, the inhibition is 1.43% (inactive).

Regarding `CNCC(O)CN1CCN(c2ccccc2OC)CC1` (stereo not given), the inhibition was -10.5% (inactive).

Consider `CC1CC(Nc2ncnc3c2cnn3C)CC(C)(C)C1` (stereo not given), for which the inhibition is -4.06% (inactive).

Regarding `CC1CC(C)CN(C(=O)COC(=O)c2ccccc2NC(=O)c2ccco2)C1` (stereo not given), the inhibition is 9.45% (inactive).

In the case of `Cc1ccc(-c2csc3ncnc(NCCO)c23)cc1`, the inhibition was -19.8% (inactive).

Regarding `O/N=C(/c1ccccc1)c1ccccn1`, the inhibition is 17.8% (inactive).

For the compound `CCOC(=O)N1CCC(NC(=O)Cn2nc(Cc3cccnc3)c3ccccc3c2=O)CC1`, the inhibition was 13.3% (inactive).
